Screens: PubChem, National Center for Advancing Translational Sciences (NCATS)
RE007 growth inh: less growth of the S. pombe RE007 Vpr strain. S. pombe RE007 Vpr strain, BacTiter-Glo ATP luminescence, 24 h. Potency, µM (series often up to 92.2 µM), for inactives: at the top dose activity change, negative = less growth, most hits filed as inhibitors. 360,000 tested, 0.21% active; active = well fitted falling curve with a large enough effect; inconclusive = small, poorly fitted or top-dose-only effect; inactive = no such curve, though single readings can be large or run the other way; note: nearly all actives have a fitted effect of over 50% in size
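Fission yeast RE007 carrying one integrated HIV-1 vpr copy, seeded at OD 0.01 in PMG+AL medium with 23 nL pinned compound. Grown 24 h at 30 degrees; viability read by BacTiter-Glo luminescence after 5 min.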
MARV entry inh: blocks Marburg virus binding to or entry into cells; Marburg virus pseudotyped entry inhibition, cell reporter; Potency, µM (titrated, usually from 37.8 µM), for inactives: at the highest dose activity change, negative = inhibition, most hits filed as inhibitors; 300,000 tested, 1.8% active; AID 540276; calls by dose curve; tested in HEK293 cells
FMDV inh: foot and mouth disease virus antiviral activity; Potency, µM (series often up to 57.9 µM), for the others: at the top dose activity change, negative = inhibition, usual class: inhibitors; FMDV antiviral cell-based qHTS; AID 1159524; 410,000 tested, 1.2% active; calls by dose curve; tested in HEK293T cells; note: read-out not given here; nearly all actives have a fitted effect of over 45% in size
LASV entry inh: blocks Lassa virus binding to or entry into cells | Lassa virus pseudotype entry inhibition, cell reporter | Potency, µM (titrated, usually from 37.9 µM), inactives show top-dose activity change, negative = inhibition, hits mostly inhibitors | 300,000 tested, 1.2% active; calls by dose curve; tested in HEK293 cells; note: nearly all actives have a fitted effect of over 50% in size
HCV inhibitor: inhibitors of hepatitis C virus infection | Huh7.5.1 HCVcc-Cre infection, luciferase reporter, 44 h | Potency, µM (series often up to 41.8 µM), inactives show at the highest dose activity change, negative = inhibition, hits mostly inhibitors | 340,000 tested, 3.4% active | AID 651820
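Compounds are dispensed onto cells plated 4 h earlier at 1,000 per well, with HCVcc-Cre virus (about 0.5 moi) added next. Following 44 h of culture, luminescent signal is measured for 15 sec after 15 min with substrate at room temperature.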
Sm TGR block: inhibitors of Schistosoma mansoni thioredoxin glutathione reductase. Potency, µM (highest dose often 114 µM), for the others: at the top dose activity change, negative = inhibition, usual class: inhibitors. AID 485364. purified TGR, DTNB reduction, TNB absorbance 405 nm. Q962Y6. 360,000 tested, 3% active; note: nearly all actives have a fitted effect of over 60% in size
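Kinetic colorimetric format: TGR-catalysed, NADPH-driven DTNB reduction monitored via TNB absorbance. Enzyme dispensed at 20 nM; compound exposure 15 min at room temperature before reaction start.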
* hit, by the source's call; ? = inconclusive; . = no result shown; [ ] = remark or other dose. A selection: hits, their analogues and other compounds. The true share with any hit is near 7.2%. Unless noted, calls come from the whole dose curve; as a rule, active = well fitted curve in the direction sought with a large enough effect; inconclusive = small, poorly fitted or top-dose-only effect, or another doubt; inactive = no such curve, though single readings can be large; an effect the other way counts as inactive or inconclusive. % is set by controls: 0 for no effect and ±100 for the full control effect; potency is the fitted concentration of half-maximal effect.

SMILES	RE007 growth inh	MARV entry inh	FMDV inh	LASV entry inh	HCV inhibitor	Sm TGR block
CCC(=O)N1CCN(c2nc(-c3ccccc3)c3c(c2C#N)CCCC3)CC1	23%	-20%	?	?	10µM*	-22%
CCOc1ccc(CSC2=NCCN2)cc1[N+](=O)[O-]	-21%	4µM*	-25%	?	-24%	2%
COc1ccc(OC)c(NC(=O)c2cc(-c3cc(Cl)ccc3O)n[nH]2)c1	16%	?	-48%	?	7.1µM*	-21%
COc1ccc(Cl)cc1NC(=O)COc1cccc(-n2cnnn2)c1	10%	4%	-20%	4%	?	-8%
CCCN(CCC)C(=O)c1cc2c(=O)[nH]c3ccc(C)cc3c2s1	4%	-29%	-20%	?	11µM*	7%
COc1ccc(-c2csc(Nc3cc(C)ccn3)n2)cc1C	-11%	.	-1%	.	13µM*	-13%
N#CCCN(CC#Cc1ccccc1)OCc1ccccc1	.	21%[14.2 µM]	.	.	.	.
Cc1nnc(N2CCC(C(=O)NCCc3ccccc3Cl)CC2)c2nn(-c3ccccc3)c(C)c12	.	.	-16%	-13%[46.1 µM]	.	0%
Clc1ccc(-c2nc(N3CCCCC3)nc3ccccc23)cc1	6%	?	-18%	1%	-6%	-6%
COc1ccc(NC(=O)CCCS(=O)(=O)c2nc(-c3ccc(OC)c(OC)c3)cc(C(F)(F)F)n2)cc1OC	.	?	32µM*	?	.	?
Cc1ccc(CNC(=O)C2CCN(S(=O)(=O)c3ccc4c(c3)oc(=O)n4C)CC2)cc1	.	10%[46.1 µM]	0%	2%[46.1 µM]	.	6%
Cn1c(N)c(C(=O)CSc2nn(-c3ccccc3)c(=S)s2)c(=O)n(C)c1=O	-10%	?	25µM*	?	10µM*	-1%
Cc1nc(C)c(C(=O)N2CCCC(C(=O)c3ccc(Cl)cc3C)C2)s1 (centres undefined)	-5%	.	-13%	.	6%	2%
COC(=O)C1=CN(Cc2cccs2)C=C(C(=O)OC)C1c1cccc(O)c1	-12%	2%[46.1 µM]	-11%	7.1µM*	3%	-13%
CCOc1ccc(Nc2oc(-c3ccc(COc4ccccc4C)o3)nc2C#N)cc1	.	3%[46.1 µM]	-22%	3%[46.1 µM]	.	1%
Cc1nc(/C(N)=N/OC(=O)c2c(-c3ccccc3Cl)noc2C)cs1	-7%	7.9µM*	-13%	-25%	-13%	-2%
CN(C)S(=O)(=O)N(CC(=O)Nc1ccc(C(F)(F)F)cc1)c1ccccc1	.	?	-17%	-13%[46.1 µM]	.	10%
C/C(=N\N=C(/N)SC1CC(=O)N(c2ccccc2)C1=O)c1cccs1 (centres undefined)	-5%	0%	.	-10%	6%	5%
CCc1ccc(NC(=O)CC2C(=O)N(c3cccc(C)c3)C(=O)N2Cc2ccco2)cc1 (centres undefined)	.	.	-7%	-24%[46.1 µM]	.	45µM*
COc1ccc(S(=O)(=O)N2CCCCCC2)cc1C(=O)N(C)Cc1ccc(C(C)(C)C)cc1	15%	?	?	?	14µM*	-2%
O=c1cc(N2CCCCC2)c(-c2ccccc2)nn1Cc1ccc(Cl)cc1Cl	-4%	?	?	?	-19%	3%
CCC1CN2CCc3cc(OC)c(OC)cc3C2CC1CC1c2cc(OC)c(OC)cc2CCN1C(=O)C(Cc1c[nH]c2ccccc12)NC(=O)OC(C)(C)C (centres undefined)	-23%	?	-18%	?	11µM*	.
OCCNc1nc2ccccc2n1CCN1CCCCC1	34%	8%	-10%	12%	13%	3%
COc1ccc(NC(=O)CSc2oc(-c3ccco3)nc2S(=O)(=O)c2ccc(C)cc2)c(OC)c1	.	-29%[46.1 µM]	0%	?	.	?
COC(=O)c1ccc2c(c1)sc(=NC(=O)CCS(=O)(=O)c1ccccc1)n2C	9%	-2%	-9%	1%	11%[8.37 µM]	32µM*
SMILES	RE007 growth inh	MARV entry inh	FMDV inh	LASV entry inh	HCV inhibitor	Sm TGR block
COc1cc(-c2cc(OC)c3c(C)oc(C)c3c(=O)c2)ccc1O	-6%	-5%	-10%	-3%	?	-15%
Cc1ccccc1-c1cc(C(=O)Nc2sc(C(=O)OC(C)C)c(C)c2C#N)c2ccccc2n1	6%	12µM*	?	?	13µM*	4%
CN(C)S(=O)(=O)c1cccc(C(=O)Nc2ccc(N3CCOCC3)cc2)c1	-8%	7%	2%	5%	?	-15%
c1coc(C2Nc3ccccc3C3OCCC23)c1 (centres undefined)	-2%	?	3%	11%	16%	-6%
Cn1c(-c2cccc(OCc3ccccc3)c2)nc2c1c(=O)[nH]c(=O)n2Cc1ccccc1	-27%	-8%	35µM*	?	3%	-12%
COC(=O)c1ccccc1NC(=O)c1ccc(NC(=O)C2CCCO2)cc1 (centres undefined)	-16%	-14%	-13%	?	?	4%
O=C(Nc1ccc(-c2nc3ncccc3o2)cc1)c1ccco1	-22%	19%	40%	-5%	9%	20µM*
O=C(NC(=S)Nc1ccc2c(c1)OCCO2)c1ccccc1	-4%	?	-17%	?	-23%	8.9µM*
Ic1ccccc1CNC1C2CCN(CC2)C1C(c1ccccc1)c1ccccc1 (centres undefined)	.	4.6µM*	.	6.5µM*	.	.
COc1ccc(CNC(=O)c2ccc3c(c2)N(Cc2ccccc2F)C(=O)c2ccccc2S3(=O)=O)cc1	.	-28%[46.1 µM]	14%	-2%[46.1 µM]	.	2%
CC(=O)c1sc(NC(=O)c2ccccc2F)nc1-c1ccccc1	-1%	3%[46.1 µM]	38%	-19%	-15%	-1%
CCOc1ccccc1C(=O)Nc1ccc(S(=O)(=O)Nc2ncccn2)cc1	.	6%[46.1 µM]	5%	12%[46.1 µM]	.	0%
Cc1ccnc(NC(=O)c2cc([N+](=O)[O-])cc([N+](=O)[O-])c2)c1	13%	5%[46.1 µM]	-12%	-1%[46.1 µM]	-24%	6%
NC(=O)C1=C(c2ccccc2)c2ccccc2C1=O	-3%	?	32µM*	?	-1%	.
COc1ccc(NC(=O)CSc2nnc(-c3ccoc3C)n2CC2CCCO2)cc1 (centres undefined)	5%	5%[46.1 µM]	12%	-18%	8%	-3%
CCOc1cc(/C=C2\CCC/C(=C\c3cc(Cl)c(O)c(OCC)c3)C2=O)cc(Cl)c1O	-6%	11µM*	16µM*	8.9µM*	?	-25%
COc1ccc2nc(NC(=O)c3cc(S(=O)(=O)N4CCOCC4)ccc3C)sc2c1	-3%	2%	-28%	-24%	22µM*	2%
Cc1ccc(N(C)C(=O)Cn2ncc3c([nH]c4ccccc43)c2=O)cc1C	.	.	-38%	-5%[46.1 µM]	.	-1%
CCOc1ccc2nc(N3C(=O)C(O)=C(C(=O)c4ccco4)C3c3ccco3)sc2c1 (centres undefined)	-7%	.	4%	.	17%	-33%
Cc1cc(C)c2nc(N(CCCN(C)C)C(=O)c3ccc4c(c3)CCCC4)sc2c1	-5%	?	?	11µM*	7.1µM*	2%
CCCCOc1ccc(/C=C/C(=O)NC2=Nc3ccccc3NC(C)=C2C(=O)OCC)cc1OC	-17%	6.3µM*	-9%	1%[46.1 µM]	?	-1%
O=C(NC(c1ccccc1)C(Cl)Cl)c1ccccc1 (centres undefined)	-9%	?	-3%	7%	16%	-6%
CC1CCN(CC(CS(=O)(=O)c2ccc([N+](=O)[O-])cc2)N2CCC(C)CC2)CC1 (centres undefined)	2%	.	28µM*	.	5µM*	2.5µM*
C1CN(CC2CCN(c3nc4nonc4nc3N3CCSCC3)CC2)CCO1	4%	11%[14.2 µM]	7%	2%	2%	28µM*
